Potency data for nine compounds are collected here from PubChem BioAssay (Tox21).

Values joined by “and” are separate entries in the source; they are usually repeats but may differ in a detail not shown here. Equal entries are not always repeated. Results filed as inconclusive are left out. Some structures have more than one record in an assay (separate samples or runs), and their calls can disagree. Active and inactive are the calls of the source. Unless noted, calls follow the shape of the dose curve; as a rule, active = well fitted curve in the direction sought with a large enough effect in the repeat runs; inconclusive = weak or mixed curves; inactive = no such curve, though single readings can be large; an effect the other way counts as inactive or inconclusive.

Assay [1] is described as follows: qHTS assay to identify small molecule antagonists of the glucocorticoid receptor (GR) signaling pathway - cell viability counter screen (AID 720693). Also: nearly all actives have a fitted effect of over 55% in size. The note with it: GR-bla HeLa viability, CellTiter-Glo luminescence, 18 h, with 5 nM dexamethasone present; series mostly up to 58.5 µM. (In qHTS, concentration-response curves come from the screen itself.)
The nature of assay [2]: qHTS assay for identifying genotoxic compounds that show differential cytotoxicity against isogenic chicken DT40 cell lines with known DNA damage response pathways - wild type cell line (AID 743012). Also: nearly all actives have a fitted effect of over 60% in size. Also: potency is read from the fitted curve at half-maximal effect. The note with it: DT40 wild type chicken cells viability, CellTiter-Glo, 40 h; series mostly up to 68.4 µM. The essentials: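 Cells (DT40 wild type, 300/well) are treated with DMSO-dissolved compounds after a ~0.5 h pre-incubation and kept 40 h at 37 C/5% CO2. Viability is then measured by CellTiter-Glo luminescence following 30 min at room temperature.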

The nature of assay [3]: qHTS assay for identifying genotoxic compounds that show differential cytotoxicity against isogenic chicken DT40 cell lines with known DNA damage response pathways - Rev3 mutant cell line (AID 743014). Also: nearly all actives have a fitted effect of over 55% in size. Also: potency is read from the fitted curve at half-maximal effect. The note with it: chicken DT40 Rev3-/- viability, CellTiter-Glo, 40 h; series mostly up to 68.4 µM.
Assay [4] in a line: qHTS assay for identifying genotoxic compounds that show differential cytotoxicity against isogenic chicken DT40 cell lines with known DNA damage response pathways - Rad54/Ku70 mutant cell line (AID 743015). Also: nearly all actives have a fitted effect of over 60% in size. Also: potency is read from the fitted curve at half-maximal effect. The note with it: DT40 Rad54/Ku70 mutant viability, CellTiter-Glo, 40 h; series mostly up to 66.8 µM.
A short description of assay [5]: qHTS assay to identify small molecule antagonists of the androgen receptor (AR) signaling pathway - cell viability counter screen (AID 743033; also: nearly all actives have a fitted effect of over 45% in size). The note with it: AR-bla HEK293 viability, CellTiter-Glo luminescence, 16 h; series mostly up to 58.5 µM.
A short description of assay [6]: qHTS assay to identify small molecule antagonists of the androgen receptor (AR) signaling pathway using the MDA cell line - cell viability counter screen (AID 743041; also: nearly all actives have a fitted effect of over 45% in size). The settings on record: MDA-kb2 viability, CellTiter-Fluor, 16 h, cells co-treated with R1881 androgen agonist; series mostly up to 70.3 µM. The method in brief: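 Viability counter screen run alongside the AR antagonist reporter: cells seeded 5 h before compound, R1881 added, 16 h incubation at 37C without CO2, fluorescent CellTiter-Fluor signal quantified.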

Assay [7] is described as follows: qHTS assay to identify small molecule antagonists of the thyroid receptor (TR) signaling pathway - cell viability counter screen (AID 743064). Also: nearly all actives have a fitted effect of over 50% in size. The settings on record: GH3.TRE-Luc viability, CellTiter-Fluor, 24 h; series mostly up to 70.3 µM. The essentials: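 GH3.TRE-Luc rat pituitary cells carrying a TRE-luciferase reporter were treated with compound plus 1 nM T3 (final) for 23.5 h at 37 °C. Viability was then read in the same wells by CellTiter-Fluor fluorescence after a further 30 min.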

Assay [8] deals with thyroid hormone receptor (rat, GH3 cells). The experiment in a line: qHTS assay to identify small molecule agonists of the thyroid receptor (TR) signaling pathway (AID 743066; calls by dose curve). The settings on record: GH3.TRE-Luc cells, TR agonist luciferase, 24 h; series mostly up to 83.9 µM.
A short description of assay [9]: qHTS assay to identify small molecule antagonists of the estrogen receptor alpha (ER-alpha) signaling pathway - cell viability counter screen (AID 743074; calls by dose curve;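 also: HEK293 cells carrying ER-alpha-UAS-bla reporter stimulated with 17beta-estradiol; nearly all actives have a fitted effect of over 45% in size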). The note with it: ERalpha-bla HEK293 viability, CellTiter-Glo luminescence, 18 h; series mostly up to 69.4 µM.
A short description of assay [10]: qHTS assay to identify small molecule antagonists of the estrogen receptor alpha (ER-alpha) signaling pathway using the BG1 cell line - cell viability counter screen (AID 743081).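 Also: compound given together with 17beta-estradiol as the ER stimulus; nearly all actives have a fitted effect of over 45% in size.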 Also: potency is read from the fitted curve at half-maximal effect. The settings on record: BG1Luc4E2 viability, CellTiter-Fluor, 22 h; series mostly up to 70.3 µM.
Another assay addresses Aromatase (Homo sapiens) (UniProt P11511). Briefly: qHTS assay to identify aromatase inhibitors (AID 743083). Also: nearly all actives have a fitted effect of over 55% in size. The settings on record: MCF-7 aro ERE, testosterone-driven ERE luciferase, 24 h; series mostly up to 70.3 µM.
A short description of assay [11]: qHTS assay to identify aromatase inhibitors - cell viability counter screen (AID 743084).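 Also: cells stimulated with testosterone during compound exposure; nearly all actives have a fitted effect of over 55% in size.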 Also: potency is read from the fitted curve at half-maximal effect. The note with it: MCF-7 aro ERE viability, CellTiter-Fluor, 24 h; series mostly up to 70.3 µM.
The target of assay [12] is Aryl hydrocarbon receptor (Homo sapiens) (UniProt P35869). Briefly: qHTS assay to identify small molecule that activate the aryl hydrocarbon receptor (AhR) signaling pathway (AID 743085). Also: nearly all actives have a fitted effect of over 15% in size. Also: potency is read from the fitted curve at half-maximal effect. The note with it: HepG2 AhR-luc (HG2L7.5c1), luciferase, 24 h; series mostly up to 70.3 µM. The essentials:
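HepG2 cells (HG2L7.5c1) stably carrying a firefly luciferase reporter driven by 20 dioxin responsive elements were exposed to compound for 24 h at 37C after a 5 h settling period; luminescence rise (ONE-Glo) indicated activation.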

Aryl hydrocarbon receptor (Homo sapiens), sequence (P35869 whole entry, looked up): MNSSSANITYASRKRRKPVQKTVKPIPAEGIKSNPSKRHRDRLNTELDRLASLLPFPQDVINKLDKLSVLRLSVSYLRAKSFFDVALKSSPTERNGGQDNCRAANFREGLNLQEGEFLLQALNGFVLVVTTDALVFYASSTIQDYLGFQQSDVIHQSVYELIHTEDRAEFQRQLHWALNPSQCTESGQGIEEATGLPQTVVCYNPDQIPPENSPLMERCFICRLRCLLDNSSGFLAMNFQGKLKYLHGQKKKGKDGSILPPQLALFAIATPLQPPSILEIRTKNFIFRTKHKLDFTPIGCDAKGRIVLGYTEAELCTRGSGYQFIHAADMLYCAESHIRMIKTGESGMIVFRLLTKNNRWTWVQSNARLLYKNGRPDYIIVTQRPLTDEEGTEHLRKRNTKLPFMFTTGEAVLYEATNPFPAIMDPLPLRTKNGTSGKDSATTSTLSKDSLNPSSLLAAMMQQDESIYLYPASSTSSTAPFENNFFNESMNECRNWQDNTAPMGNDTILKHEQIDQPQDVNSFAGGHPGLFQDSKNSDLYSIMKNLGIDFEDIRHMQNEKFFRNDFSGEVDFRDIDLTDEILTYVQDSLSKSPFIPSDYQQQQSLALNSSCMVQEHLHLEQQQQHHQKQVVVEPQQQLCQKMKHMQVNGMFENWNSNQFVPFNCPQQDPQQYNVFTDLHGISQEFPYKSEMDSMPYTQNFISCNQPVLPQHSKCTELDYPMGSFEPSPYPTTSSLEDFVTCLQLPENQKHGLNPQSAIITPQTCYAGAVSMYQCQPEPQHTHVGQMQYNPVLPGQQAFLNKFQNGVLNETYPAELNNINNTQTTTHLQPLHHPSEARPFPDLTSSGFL
Aromatase (Homo sapiens), sequence (P11511 whole entry, looked up): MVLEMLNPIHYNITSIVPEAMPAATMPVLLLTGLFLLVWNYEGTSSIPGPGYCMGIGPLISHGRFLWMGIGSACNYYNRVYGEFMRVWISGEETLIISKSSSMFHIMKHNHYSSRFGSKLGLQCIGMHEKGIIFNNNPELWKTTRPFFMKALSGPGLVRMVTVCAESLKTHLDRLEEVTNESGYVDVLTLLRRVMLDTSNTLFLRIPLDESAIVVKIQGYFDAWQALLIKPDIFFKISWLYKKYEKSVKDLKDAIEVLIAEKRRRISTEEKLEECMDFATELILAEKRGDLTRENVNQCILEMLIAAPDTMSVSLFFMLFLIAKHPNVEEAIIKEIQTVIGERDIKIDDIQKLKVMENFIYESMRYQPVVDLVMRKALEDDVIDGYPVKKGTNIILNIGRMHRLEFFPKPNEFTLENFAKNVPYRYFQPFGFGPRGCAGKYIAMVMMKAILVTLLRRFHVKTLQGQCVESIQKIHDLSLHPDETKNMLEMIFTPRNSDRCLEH

`CN(C)[C@@H]1C(=O)C(C(N)=O)=C(O)[C@@]2(O)C(=O)C3=C(O)c4c(O)cccc4[C@@](C)(O)[C@H]3[C@H](O)[C@@H]12`: the Potency result in assay [1], in assay [5], in [6], in [7], in [8] and in [9] was “inactive” each time. Moreover, the Potency result (in [10]; with Aromatase (Homo sapiens); in assay [11]; in [12]) was “inactive” in each case. Besides, the Potency entry was “inactive and 68 µM (active) and 43.3 µM (active)” in assay [2]; “inactive and 43.3 µM (active)” in assay [3]; “inactive and 48.6 µM (active)” in assay [4].

For `COc1ccccc1N`, the Potency result in assay [1], in [2], in assay [3], in assay [4], in assay [5] and in [6] was “inactive” throughout. The Potency entry (in assay [7]; in [8]; in assay [9]; in assay [10]; in the assay with Aromatase (Homo sapiens); in assay [11]) was “inactive” in each case. Further, in [12], the Potency is 54.4 µM (active) and inactive.

Regarding `CCCCCCCCCCCCCCCCn1cc[n+](C)c1`, the Potency entry in assay [8] and in assay [12] was “inactive” throughout. In assay [10], the Potency entry is “inactive and 49 µM (active) and 27.4 µM (active)”.

As for `CCCCCCCCCCCC(=O)O`, the Potency entry in assay [1], in assay [2], in [3], in assay [5], in [6] and in assay [7] was “inactive” in each case. The Potency entry in [8], in assay [9], in assay [10] and in assay [11] was “inactive” each time. Further, the Potency in assay [4] was 27.4 µM (active).

Regarding `CCC[N+]1(C)CCCC1`, the Potency result in assay [1], in [2], in assay [3], in [4], in [5] and in assay [6] was “inactive” in each case. Also, the Potency result in assay [7], in assay [9] and in assay [10] was “inactive” in each case.

Take `Oc1cccc2cccnc12`: the Potency result in [1], in assay [8], in assay [9] and in assay [10] was “inactive” throughout. Also, the Potency in [11] is 1.38 µM (active) and 686 nM (active).

As to `O=[N+]([O-])O`, the Potency entry in assay [1], in assay [5], in [6], in assay [7], in [9] and in [10] was “inactive” each time. In addition, the Potency entry (with Aromatase (Homo sapiens); in assay [11]; in assay [12]) was “inactive” in each case. Further, the Potency result in assay [2] was “inactive and 42.1 µM (active)”; in assay [3] it was “inactive and 9.43 µM (active)”; in assay [4] it was “inactive and 29.8 µM (active)”.

In the case of `CNC`, the Potency result in [1], in assay [5], in assay [6], in [7], in [9] and in [10] was “inactive” throughout. The Potency result (in the assay with Aromatase (Homo sapiens); in [11]; in assay [12]) was “inactive” in each case.

On to `CCCC[n+]1ccccc1C`, for which the Potency result in assay [1], in [2], in assay [3], in [4], in [5] and in assay [6] was “inactive” in each case. Also, the Potency result (in assay [7]; in assay [9]; in assay [10]; with Aromatase (Homo sapiens); in assay [11]) was “inactive” each time.
